# Structures can show the parent of a compound that is named as a salt.
# Tested on: Drosophila S2 cl14 SmoIP sensor cells
# Experiment: normalized SmoIP GFP fluorescence (untreated unstimulated = 0%, untreated Hh-stimulated = 100%); higher = more Smo activation sensor fluorescence
# Conditions: compound concentration: 2 uM, 24 h
# [1] = stimulation: Hh conditioned medium (+Hh)
# [2] = stimulation: mock conditioned medium (-Hh)
# 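Further: flow cytometry read-out as median GFP intensity of gated cells, compounds added 30 min before Hh-conditioned or mock medium, mock-treated cells serving as unstimulated baseline.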
SMILES,normalized SmoIP GFP fluorescence [1],normalized SmoIP GFP fluorescence [2]
COc1cccc(C=NCCN=Cc2cccc(OC)c2[O-])c1[O-].[Cl-].[Mn+3],114%,-2.2%
CNC(=O)c1cc(Oc2ccc(NC(=O)Nc3cc(C(C)(C)C)nn3-c3ccc4ncccc4c3)c(F)c2)ccn1,183%,0.605%
CCCCCCCCOc1ccccc1C(=O)Nc1ccc(C(=O)OCC[N+](C)(CC)CC)cc1 [otilonium-bromide],109%,-1.85%
CCCCCCCCCCCC1=C(O)C(=O)C=C(O)C1=O [embelin],108%,-2.08%
O=C(Nc1ccc(S(=O)(=O)Nc2ccccc2Cl)c(Cl)c1)c1ccccn1,131%,3.4%
COc1ccc(-c2ccc3ncc4c(c3c2)n(-c2ccc(N3CCNCC3)c(C(F)(F)F)c2)c(=O)n4C)cn1,66.3%,-7.6%
C[C@H](Cn1cnc2c(N)ncnc21)OCP(=O)(O)O [Tenofovir],104%,-4.47%
C[C@H]1[C@H](C)CC[C@]2(C(=O)O)CC[C@]3(C)C(=CC[C@@H]4[C@@]5(C)C[C@@H](O)[C@H](O)[C@@](C)(CO)[C@@H]5CC[C@]43C)[C@H]12 [Asiatic-acid],143%,-15.4%
Cc1ccccc1C(C(=O)NC1CCCCC1)N(C(=O)Cn1ccnc1C)c1cccc(F)c1 (stereo not drawn),111%,-1.97%
COc1ccc(CNCc2cccc3ccccc23)cc1,111%,-2.82%
NC(=O)C(c1ccccc1)(c1ccccc1)[C@@H]1CCN(CCc2ccc3c(c2)CCO3)C1 [darifenacin-hydrobromide],116%,0.0767%
COc1cc2ncnc(Nc3ccc(O)c(Br)c3)c2cc1OC,112%,-2.31%
C[C@@H]1C(=O)O[C@H]2C[C@@]34[C@H]5C[C@@H](C(C)(C)C)[C@]36[C@@H](OC(=O)[C@@H]6O)O[C@@]4(C(=O)O5)[C@]21O [ginkgolide-a],99.5%,-2.08%
Cc1cc(C(C)Nc2ccccc2)c2nc(N3CCOCC3)cc(=O)n2c1 (stereo not drawn),126%,-0.265%
CNC(=O)c1cc(Oc2ccc(NC(=O)Nc3ccc(Cl)c(C(F)(F)F)c3)cc2)ccn1 [Sorafenib-Tosylate],112%,47.1%
CC(C)C1CCC(C(=O)N[C@H](Cc2ccccc2)C(=O)O)CC1 (stereo partly drawn) [Nateglinide(Starlix)],110%,-4.71%
Cc1cnc(-c2cc(N3CCN(C(=O)CCS(C)(=O)=O)CC3)ncc2Cl)c(C)c1,102%,-1.63%
CN(C)Cc1cccc(N=C(c2ccccc2)c2c(O)[nH]c3cc(C(=O)N(C)C)ccc23)c1,86.4%,-3.71%
Nc1nc(N)c(N=O)c(OCC2CCCCC2)n1,139%,12.5%
C=CCn1c(=O)c2cnc(Nc3ccc(N4CCN(C)CC4)cc3)nc2n1-c1cccc(C(C)(C)O)n1,58.7%,-13.9%
CC(C)N(C[C@H]1O[C@@H](n2cnc3c(N)ncnc32)[C@H](O)[C@@H]1O)[C@H]1C[C@@H](CCc2nc3cc(C(C)(C)C)ccc3[nH]2)C1,124%,-2.59%
C[S+]([O-])c1ccc(-c2nc(-c3ccc(F)cc3)c(-c3ccncc3)[nH]2)cc1 (stereo not drawn),119%,-5.98%
CN(C)CCOc1ccc(-c2nc(-c3ccncc3)c(-c3ccc4c(c3)CC/C4=N\O)[nH]2)cc1,114%,4.48%
Cc1ccc(S(=O)(=O)C=CC#N)cc1,121%,2.86%
